Laboratory results: PubChem BioAssay (NCI)
This is part of a sample that, as a whole, favours compounds with a hit. Of some 83,000 tested, about 20% had one in any assay.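 Single-concentration screen, 48 h exposure, 96-well plates. Endpoint: percent growth. Below 10 = active.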 Values without a mark were called inactive. Calls of active or inactive are those of the source.

system: COLO 205 colon; assay: NCI-60 one-dose screen, 48 h (100 = growth as untreated, 0 = no growth, -100 = all killed); conditions: 10 µM

Structure (SMILES) | growth
Cc1ccc(N)cc1[N+](=O)[O-] | 110%
CC(C)COC(=O)COC(=O)OCCOCCOC(=O)OCC(=O)OCC(C)C | 117%
Nc1ccc(N)c([N+](=O)[O-])c1 | 112%
CC1(c2ccccc2)NC(=O)NC1=O (centres undefined) | 130%
O=[N+]([O-])c1ccc(CO)cc1 | 109%
O=c1cc(-c2ccccc2)[nH]c2c1CCCC2 | -10.1% (active)
C=C1CC/C=C(\C)C(=O)C[C@@H]2[C@@H]1CC2(C)C | 110%
Brc1cnc2ccccc2c1 | 100%
C=CCNc1nnc(C)s1 | 122%
Cc1ccc(O)c(C(=O)c2ccccc2)c1 | 113%
COc1ccc(C(O)c2ccccc2)cc1 (centres undefined) | 106%
CCOC(=O)c1cc(/C=C/c2ccc(Cl)cc2Cl)on1 | 57.4%
CC(=O)c1ccc(C)c(N)c1 | 110%
NC(=S)CN1CCOCC1 | 118%
CNC(=S)NC(C)(C)C | 119%
CC(=O)Nc1c(C)cc(C)cc1C | 110%
O=C(Nc1cc(-c2ccccc2)[nH]n1)c1ccc(Cl)cc1 | 104%

Structure (SMILES) | growth
O=C(NC1CCCCC1)OCc1c(COC(=O)NC2CCCCC2)c(-c2ccc(Cl)c(Cl)c2)n2c1CCC2 | 31.8%
CC(C)=C(NC(=O)c1ccccc1)C(=O)O | 112%
Nc1ccc(N=Nc2ccc(S(=O)(=O)O)cc2)c2ccccc12 | 90.7%
CCCCOC(OCCCC)c1ccccc1 | 112%
CN(C)c1ccc(C(c2ccc(O)cc2)c2ccc(N(C)C)cc2)cc1 | 101%
CN(C)c1ccc(CNC(C(=O)c2ccccc2)c2ccccc2)cc1 (centres undefined) | 113%
CC(=O)OCC1CCCO1 (centres undefined) | 102%
Cc1cc(C(O)(c2ccc(Nc3ccccc3)cc2)c2ccc(Nc3ccc(S(=O)(=O)O)cc3)cc2)ccc1N (centres undefined) | -71% (active)
CN(C)Cc1cc(C(C)(C)CC(C)(C)C)ccc1O | 97.1%
Oc1ccc(Cc2ccccc2)c2cccnc12 | 96.5%
COc1ccccc1C1OC2=Nc3cc(C)c(C)cc3NC2C1=O (centres undefined) | 79.1%
CC(C(=O)O)(C1CCCCC1)C1(O)CCCCC1 (centres undefined) | 104%
O=C1C[C@H](c2ccccc2)[C@H](c2ccccc2)C1 | 113%
CN1C(=O)CN2CCc3ccccc3C2c2cc(Cl)ccc21 (centres undefined) | 110%
O=c1[nH]c(O)c(/C=C2/C=Nc3ccccc32)[nH]1 | 101%
COc1cccc(Sc2ccc([N+](=O)[O-])c3no[n+]([O-])c23)c1 | -42.2% (active)
NC(=O)c1ccc(N=C(N)N=C(N)N)cc1 | 115%
